The record followed here is PubChem BioAssay (NCI).

About 79,000 compounds went through this panel and 15% of them were active in at least one assay; those are over-represented in the sample as a whole. Values without a mark were called inactive. Calls of active or inactive are those of the source. No stated cut-off is given here; in the data, active means growth inhibition above about 70%; inactive means the rest.

Assay [1] in a line: NCI Yeast Anticancer Drug Screen. Data for the rad50 strain (AID 155).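 Further: 0% = growth of vehicle-only cultures of the same strain.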 As to conditions: S. cerevisiae rad50 strain growth inhibition, hits give high values. Put shortly:
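Inhibition values express reduced yeast growth in compound-treated cultures relative to vehicle-treated controls.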

Assay [2] can be described thus: NCI Yeast Anticancer Drug Screen. Data for the mec2-1 strain (AID 157). As to conditions: S. cerevisiae mec2-1 strain, hits give high values. Put shortly: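 Strain: mec2-1 (DNA repair/cell cycle alteration). Compound exposure, then growth measured; inhibition expressed relative to vehicle.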
Assay [3] in a line: NCI Yeast Anticancer Drug Screen. Data for the sgs1 mgt1 strain (AID 161).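 Further: 0% = growth of cultures given vehicle only.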 As to conditions: S. cerevisiae sgs1 mgt1 strain, hits give high values. Put shortly: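 Inhibition of yeast growth, normalised to vehicle-treated controls, is reported for a strain bearing genetic alterations in DNA damage repair.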
Assay [4] can be described thus: NCI Yeast Anticancer Drug Screen. Data for the cln2 rad14 strain (AID 165).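 Further: 0% = growth equal to vehicle treated cultures.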 As to conditions: S. cerevisiae cln2 rad14 strain, hits give high values. The essentials:
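Compounds are applied to the cln2 rad14 yeast strain, and growth is then compared with that of vehicle-treated cultures to give inhibition.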

Assay [5] is described as follows: NCI Yeast Anticancer Drug Screen. Data for the bub3 strain (AID 167). As to conditions: S. cerevisiae bub3 mutant strain, hits give high values. The essentials: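 Steps: expose the mutant yeast strain to compound; grow alongside vehicle-treated cultures; measure growth; express inhibition against the vehicle cultures.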
A short description of assay [6]: NCI Yeast Anticancer Drug Screen. Data for the mlh1 rad18 strain (AID 175). As to conditions: S. cerevisiae mlh1 rad18 strain growth inhibition, hits give high values. Put shortly:
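Read-out is yeast growth inhibition, calculated against vehicle-only controls. The compound was applied to a strain engineered with DNA damage repair alterations.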

[7] abbreviates: at 5.0 µM (retest, dose inferred, filed as 0.5).
Where [8] appears, read: at 50.0 µM (retest, dose inferred, filed as 5.0).

Consider `CC(C(=O)O)c1cn(Cc2ccccc2)c2ccccc12` (stereo not drawn), for which the growth inhibition was -2% in assay [1] (setting [7]); 61% in assay [1] (setting [8]); 4.65% in assay [1] (at 50.0 µM); 6% in assay [2] (setting [7]); 58% in assay [2] (setting [8]); 43.2% in assay [2] (at 50.0 µM). For the same molecule, the growth inhibition was -28% in assay [3] (setting [7]); 36% in assay [3] (setting [8]); 31.4% in assay [3] (at 50.0 µM); 6% in assay [4] (setting [7]); 85% (active) in assay [4] (setting [8]); -8.85% in assay [4] (at 50.0 µM). The growth inhibition is 21% in assay [5] (setting [7]); 80% (active) in assay [5] (setting [8]); -43.8% in assay [5] (at 50.0 µM); 6% in assay [6] (setting [7]); 34% in assay [6] (setting [8]); 38.9% in assay [6] (at 50.0 µM).
On to `N#Cc1ccc([N+](=O)[O-])o1`, for which the growth inhibition is 11% in assay [1] (setting [7]); 97% (active) in assay [1] (setting [8]); 96.2% (active) in assay [1] (at 50.0 µM); 1% in assay [2] (setting [7]); 98% (active) in assay [2] (setting [8]); 99% (active) in assay [2] (at 50.0 µM). For the same molecule, the growth inhibition in assay [3] (setting [7]) is 9%; in assay [3] (setting [8]), 93% (active); in assay [3] (at 50.0 µM) it was 96.2% (active); in assay [4] (setting [7]), 8%; in assay [4] (setting [8]) it was 59%; in assay [4] (at 50.0 µM) it was 62.8%. Also, the growth inhibition was 7% in assay [5] (setting [7]); 92% (active) in assay [5] (setting [8]); 97.7% (active) in assay [5] (at 50.0 µM); 15% in assay [6] (setting [7]); 99% (active) in assay [6] (setting [8]); 97.9% (active) in assay [6] (at 50.0 µM).
As for `CCCCCCCCC(=O)NCCN(CCN)C(=O)CCCCCCCC`, the growth inhibition is -82% in assay [1] (setting [7]); 97% (active) in assay [1] (setting [8]); 90.2% (active) in assay [1] (at 50.0 µM); -43% in assay [2] (setting [7]); 98% (active) in assay [2] (setting [8]); 93.1% (active) in assay [2] (at 50.0 µM). Further, the growth inhibition in assay [3] (setting [7]) was -33%; in assay [3] (setting [8]), 97% (active); in assay [3] (at 50.0 µM), 91.7% (active); in assay [4] (setting [7]), -24%; in assay [4] (setting [8]), 98% (active); in assay [4] (at 50.0 µM) it was 89.9% (active). Also, the growth inhibition in assay [5] (setting [7]) was -47%; in assay [5] (setting [8]) it was 97% (active); in assay [5] (at 50.0 µM), 90.1% (active); in assay [6] (setting [7]), -68%; in assay [6] (setting [8]), 97% (active); in assay [6] (at 50.0 µM), 90% (active).
Take `CCCCCCC(C)OC(=O)/C=C/c1ccccc1` (stereo not drawn): the growth inhibition in assay [1] (setting [7]) was 4%; in assay [1] (setting [8]), 4%; in assay [1] (at 50.0 µM), 33.5%; in assay [2] (setting [7]) it was -2%; in assay [2] (setting [8]), 1%; in assay [2] (at 50.0 µM), 14.2%. The growth inhibition was 5% in assay [3] (setting [7]); 10% in assay [3] (setting [8]); 11.9% in assay [3] (at 50.0 µM); 0% in assay [4] (setting [7]); 1% in assay [4] (setting [8]); 39.4% in assay [4] (at 50.0 µM). Further, the growth inhibition was 2% in assay [5] (setting [7]); 13% in assay [5] (setting [8]); 17.5% in assay [5] (at 50.0 µM); 19% in assay [6] (setting [7]); -6% in assay [6] (setting [8]); 26.9% in assay [6] (at 50.0 µM).
On to `Cc1ccc(S(=O)(=O)Nc2ccc3c(c2)Cc2cc([N+](=O)[O-])ccc2-3)cc1`, for which the growth inhibition in assay [1] (setting [7]) is 45%; in assay [1] (setting [8]), 60%; in assay [1] (at 50.0 µM) it was 78% (active); in assay [2] (setting [7]), 24%; in assay [2] (setting [8]) it was 58%; in assay [2] (at 50.0 µM), 45.8%. For the same molecule, the growth inhibition in assay [3] (setting [7]) is 42%; in assay [3] (setting [8]), 62%; in assay [3] (at 50.0 µM) it was 67.2%; in assay [4] (setting [7]) it was 45%; in assay [4] (setting [8]), 52%; in assay [4] (at 50.0 µM), 48.3%. In addition, the growth inhibition is 57% in assay [5] (setting [7]); 63% in assay [5] (setting [8]); 59.2% in assay [5] (at 50.0 µM); 58% in assay [6] (setting [7]); 69% in assay [6] (setting [8]); 81.3% (active) in assay [6] (at 50.0 µM).
Turning to `CN(C)CCSc1cc(-c2ccccc2)c2ccccc2n1`, the growth inhibition in assay [1] (setting [7]) was -7%; in assay [1] (setting [8]), 90% (active); in assay [1] (at 50.0 µM), 59.5%; in assay [2] (setting [7]), 6%; in assay [2] (setting [8]), 87% (active); in assay [2] (at 50.0 µM) it was 29.9%. Also, the growth inhibition was -8% in assay [3] (setting [7]); 91% (active) in assay [3] (setting [8]); 39.9% in assay [3] (at 50.0 µM); 26% in assay [4] (setting [7]); 94% (active) in assay [4] (setting [8]); 21.9% in assay [4] (at 50.0 µM). In addition, the growth inhibition in assay [5] (setting [7]) is 9%; in assay [5] (setting [8]) it was 97% (active); in assay [5] (at 50.0 µM), 53.7%; in assay [6] (setting [7]), 15%; in assay [6] (setting [8]), 92% (active); in assay [6] (at 50.0 µM), 78.2% (active).
